High-throughput results from PubChem BioAssay.
Sa helicase inh – blocks Staphylococcus aureus DNA helicase; inhibition, % (no concentration beside the values); purified S. aureus helicase, fluorescence unwinding assay; hit rate 0.05% among 120,000; AID 485395; in the data active means inhibition above about 25%, passing the limit was not always enough;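 further: 0% = mean of negative control wells and 100% = mean of positive control wells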
Sa growth 42C – blocks Staphylococcus aureus growth; hit rate 0.53% among 170,000; relative growth, % (no concentration beside the values); S. aureus RN4220 growth, OD600, 20 h, 42 °C; hits give low values;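 active means relative growth at most 50% at the other temperature and 20+ points below 30 °C, or under 10% at both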
* marks the source's active call; other numbers are inactive results; . = no result given; ! = not active in a repeat. The sample as a whole holds a higher share of hits than the screen did.

SMILES	Sa helicase inh	Sa growth 42C
CCS(=O)(=O)c1oc(-c2ccc(F)cc2)nc1S(=O)(=O)c1ccc(Br)cc1	.	85
Cc1cccc(OC(=O)c2cc(-c3ccc4c(c3)OCCO4)on2)c1	.	1.8*
CCc1nnc(NC(=O)c2ccc(S(=O)(=O)N3CCCC3)cc2)o1	5	111
CN(C)c1ccc(N=Cc2cccn2C)cc1	-1	9.7*
CCN(CC)/N=N/c1[nH]nc2nc(C)cc(C)c12	10	7.2*
S=C(Nc1ccc(Cl)c(Cl)c1)NC1CCCC1	.	1.3*
CCC(C)n1nccc1NC(=O)C(C)Sc1ccccc1F (configuration not stated)	-3	87
CCN1C(=O)/C(=C\c2ccc(-c3ccc(Cl)c(C(=O)O)c3)o2)SC1=S	-80	-0.7*
Cc1onc(-c2ccccc2)c1C(=O)NC1C(=O)N2[C@@H]1SC(C)(C)[C@@H]2C(=O)O (some centres not stated)	.	-0.9*
Cc1c(CN(C)C)c2c(n1Cc1ccccc1)C(=O)c1ccc(Br)cc1-2	14	93
O=C(/C=C(\O)c1ccc(Br)cc1)C(=O)Nc1ccccc1	.	45
CS(=O)(=O)c1ccc(NCC(=O)Nc2ccc(F)c(Cl)c2)cc1	6	77
COc1cc(C2Nc3c(C)cc(C)cc3-c3cc(C)nn32)cc(OC)c1O (configuration not stated)	.	105
O=C(O)CSc1nnc(NC2CCCCC2)s1	5	77
CC(C(=O)N1CCCCC1)N1CCC(N2CCCCC2)CC1 (configuration not stated)	4	102
Cc1ccc2nc(COC(=O)/C(C#N)=C/c3cc(C)n(CC(C)C)c3C)cc(=O)n2c1	0	103
Cn1cnc2cc(NCc3ccccc3Cl)ccc21	7	97
O=C1OC(c2ccccc2)=C/C1=C/c1ccc(Cl)cc1	15	100
O=S(=O)(NC1CCCC1)c1cccc2cccnc12	10	113
CCC(=O)NC(c1ccco1)c1cc(Cl)c2cccnc2c1O (configuration not stated)	5	72
Cc1cc2ncn(CCc3noc(-c4ccccc4)n3)c2cc1C	-20	64
CCn1cc(C(=O)O)c(=O)c2cc(F)c(N3CCNCC3)nc21	.	59
O=C(CN1CCSc2ccccc21)NCc1ccccc1	-8	118
CC1(C)C(=O)Nc2ccccc2N1C(=O)COc1ccc2ccc(=O)oc2c1	10	80
CCC(C)S(=O)(=O)c1oc(-c2ccc(F)cc2)nc1S(=O)(=O)c1ccc(C)cc1 (configuration not stated)	28	80
SMILES	Sa helicase inh	Sa growth 42C
O=C(Nc1ccccc1)Nc1ccc2snnc2c1	13	14
Cc1ccc(CS(=O)(=O)c2ncc(Cl)c(C(=O)Nc3nc4ccc(C)cc4s3)n2)cc1	.	92
N#Cc1c(Cl)nc(Cl)c(Cl)c1Cl	-3	66
COc1ccc(-n2c(SCC(=O)NC(C)(C#N)C(C)C)nc3ccccc32)cc1 (configuration not stated)	7	100
Cc1onc(-c2c(F)cccc2Cl)c1-c1nc(-c2ccccc2)no1	-15	99
NCc1cn(-c2ccccc2)nc1-c1ccccc1	2	86
COc1ccc2[nH]c(C)cc(=S)c2c1	12	83
CCOc1ccc(NC(=O)N2CCC(CN3CCOCC3)CC2)cc1	8	106
Cc1ccc(OCC(=O)O)c(-c2ccno2)c1	-13	69
Cc1ccc(C)c(C(=O)N2CCC(c3nc4c(nnn4Cc4ccccc4)c(=O)[nH]3)CC2)c1	.	3.7*
O=C(O)CCc1ccc(-c2cccs2)o1	11	94
Cc1cc(C)c(C)c(C(=O)COC(=O)c2cc(=O)[nH]c3ccccc23)c1C	1	95
O=C(Oc1ccc(Cl)cc1)c1ccc2nonc2c1	.	123
CC(=O)Nc1ccc(F)cc1NC=C(C#N)C#N	-9	85
CC1CCc2cc(F)cc3c(=O)c(C(=O)O)cn1c23 (configuration not stated)	.	30
FC(F)(F)c1cccc2c1[nH]c1nc3ccccc3nc12	1	106
Oc1nc2c(Cl)c(Cl)c(Cl)cc2o1	30	-1.2*
O=C(OC[C@@H]1CCCN2CCCCC12)c1ccccc1 (some centres not stated)	9	93
O=C(CSc1nc(-c2cccc(Cl)c2)nc2cc(=O)[nH]n12)Nc1ccccc1	.	89
CC(=O)N1CCN(c2ccc(OCC3CO[C@](Cn4ccnc4)(c4ccc(Cl)cc4Cl)O3)cc2)CC1 (some centres not stated)	.	2.6*
C/C(=C\C(=Nc1ccc2c(c1)OCO2)c1ccccn1)c1ccccn1	-13	110
Oc1ccccc1-c1cc(C(F)(F)C(F)F)no1	-15	1.5*
Cc1ccc(Cl)cc1N1CCN(C(=O)Cn2nc(C)c3sc4ccccc4c3c2=O)CC1	.	114
COC(=O)Cc1ccccn1	2	94
Cc1c(C#N)c(N)n(Cc2cc(C(F)(F)F)cc(C(F)(F)F)c2)c1C	14	-0.1*
SMILES	Sa helicase inh	Sa growth 42C
CC1c2cccc(O)c2CC2=C(O)C3(O)C(O)=C(C(N)=O)C(=O)C(N(C)C)C3C(O)C21 (configuration not stated)	11	11
CC1CN(Cc2cc(Cl)c3cccnc3c2O)CC(C)O1 (configuration not stated)	1	0.6*
O=S(=O)(c1cc(Cl)ccc1Cl)N1CCCC1	1	49*
CCc1ccc[n+](OC(=O)N(CC)CC)c1	15	0.1*
CC(C)c1ccc(NC(=O)CSc2ncn[nH]2)cc1	-7	94
CCOc1ccc(-c2cn3c(n2)sc2cc(C(=O)N(C)Cc4ccccc4)ccc23)cc1	4	96
CCC(=O)Nc1nnc(-c2ccc3c(c2)CCCC3)o1	-4	-0.4*
CS(=O)(=O)N1CCN(c2ccc(N)cc2)CC1	0	88
O=C(Nc1nnc(C(F)(F)F)s1)c1ccccc1	13	55
CN1C(=O)c2ccccc2N(C)C1c1ccc(F)cc1 (configuration not stated)	10	116
CCCN1C(C(=O)c2ccccc2)=C(OC(=O)c2ccc(C)cc2)c2ccccc2S1(=O)=O	.	97
CO/N=C(/C(=O)N[C@@H]1C(=O)N2C(C(=O)O)=C(COC(C)=O)CS[C@H]12)c1csc(N)n1	.	1.1*
CCn1c(SC)nnc1C1CCCN1CC(=O)N1CCN(Cc2ccc3c(c2)OCO3)CC1 (configuration not stated)	4	100
N#CCCn1nc(-c2ccccc2)c2c1Nc1ccccc1NC2c1ccc(F)cc1 (configuration not stated)	3	83
COc1ccc(N2CC(NC(=O)Cc3cccs3)CC2=O)cc1 (configuration not stated)	.	109
COc1ccc(/C=C(\C#N)c2ccc(OC)cc2)cc1	.	133
C=CCn1c(C)nnc1SC(C)C(=O)Nc1ccc(S(=O)(=O)NC(C)C)cc1 (configuration not stated)	7	104
CCC(=O)Nc1nc2c(s1)CSc1ccccc1-2	26	6.6*
CC(C)(C)c1ccccc1OCCCCCn1ccnc1	3	-1.0*
CC(=O)n1nc(-c2cccnc2)nc1NCc1ccco1	-8	100
O=C(/C=C/C=C/c1ccccc1)c1ccc(Cl)cc1	1	84
Oc1cccc2ccc(Nc3ccccn3)nc12	11	77
CCC1CCCCN1C(=O)Cn1cc(S(=O)(=O)N(C)C)ccc1=O (configuration not stated)	29*	97
CCN(CC)S(=O)(=O)c1cccc(C(=O)OCC(=O)c2ccc3c(c2)OCO3)c1	2	92
Oc1ccccc1C1CC(c2cccc(Br)c2)=NC(c2ccc(Br)cc2)N1 (configuration not stated)	4	76
SMILES	Sa helicase inh	Sa growth 42C
CCC[C@@H]1C[C@@H](C(=O)N[C@@H]([C@H]2O[C@H](SC)[C@H](O)[C@@H](O)[C@H]2O)[C@H](C)Cl)N(C)C1	.	-0.8*
Cc1ccc(-c2ccc(O)cc2)cc1	-12	47*
O=c1cc(O)sc2ccccc12	0	57
CCOC(=O)N1CCN(CCC(=O)c2ccc(OC)cc2)CC1	13	89
C=CCc1c(CCC)nc(-c2ccccn2)[nH]c1=O	.	-0.3*
Cc1cc(Nc2ccccc2C)nc(-n2nc(C)cc2C)n1	.	-0.2*
COc1cccc(Cn2nnc3c(=O)[nH]c(C4CCN(C(=O)c5ccccc5Cl)CC4)nc32)c1	.	0.4*
CN(C)[C@@H]1C(=O)C(C(=O)NCN2CCCC2)=C(O)[C@@]2(O)C(=O)C3=C(O)c4c(O)cccc4[C@@](C)(O)C3CC12 (some centres not stated)	.	86
CCCCC(=O)C1CCOC(C)(C)C1 (configuration not stated)	5	97
CSc1cccc(-c2nnc(NC(=O)c3ccc4c(c3)OCCO4)o2)c1	.	7.7*
O=c1ccsn1Cc1ccccc1	26	-0.8*
